The record followed here is PubChem BioAssay AID641 (Vanderbilt High Throughput Screening Facility, 2007).

SMILES strings stand for the structures. In all, about 58,000 compounds went through this assay and about 3,400 (5.9%) were called active.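 The calls were made as follows: active = luminescence count or its row- and column-corrected plate score outside the 99.7% band of the plate's sample wells, on either side; inactive = the rest.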 What follows is part of a selection rich in actives, with near analogues and random picks from the rest.

Sequence of D(1A) dopamine receptor (Homo sapiens) (P21728 whole entry, looked up): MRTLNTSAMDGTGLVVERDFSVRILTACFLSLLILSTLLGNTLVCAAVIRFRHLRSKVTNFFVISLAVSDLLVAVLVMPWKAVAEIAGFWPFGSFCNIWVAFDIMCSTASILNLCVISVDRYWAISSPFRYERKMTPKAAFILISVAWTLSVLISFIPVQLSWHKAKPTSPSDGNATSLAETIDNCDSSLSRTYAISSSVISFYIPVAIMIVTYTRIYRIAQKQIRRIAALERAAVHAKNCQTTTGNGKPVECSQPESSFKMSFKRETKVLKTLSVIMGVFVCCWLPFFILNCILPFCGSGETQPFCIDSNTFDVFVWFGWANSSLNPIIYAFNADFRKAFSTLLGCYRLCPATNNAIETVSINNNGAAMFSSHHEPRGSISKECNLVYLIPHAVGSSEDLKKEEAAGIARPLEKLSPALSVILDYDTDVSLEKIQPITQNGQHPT

The assay addresses D(1A) dopamine receptor (Homo sapiens) (UniProt P21728). Briefly: D1 CRE-luciferase signal change, two-sided – cell-based, HEK293 D1, dopamine EC30, D1 allosteric modulator project, primary screen (AID 641). To be noted: dopamine EC30 potentiation, at 10 µM, actives deviate in either direction.
As for `COc1cc(N=Cc2c(O)[nH]c3ccccc23)cc(OC)c1OC`, the B-score is -1.15 (inactive).
Take `O=C(c1cccs1)N1CCN(Cc2ccc3c(c2)OCO3)CC1`: the B-score was -0.554 (inactive).
Then `CN(CCCC(=O)Nc1nccs1)S(=O)(=O)c1ccc(Cl)cc1`, with 0.49 (inactive).
The result for `O=C(NCc1ccco1)c1nc(-c2ccccc2)n(-c2ccccc2)n1` reads -1.33 (inactive); that for `CC(CNC(=O)c1ccc(Br)o1)NC(=O)c1ccc(Br)o1` (stereo not given), -0.012 (inactive); that for `COc1cccc(C2/C(=C(/O)c3ccncc3)C(=O)C(=O)N2CCCN(C)C)c1` (stereo not given), -3.02 (active).
Then `N#CCCN1CCN(S(=O)(=O)c2ccc(S(=O)(=O)NC3CCCCC3)cc2)CC1`, with 3.08 (active); and `CSC1=NCCN1C(=O)c1ccc(S(=O)(=O)N2CCOCC2)cc1`, with -0.521 (inactive).
On to `N#CC1=C(N)OC2=C(C(=O)CCC2)C1C1CC=CCC1` (stereo not given), for which the B-score was -0.19 (inactive).
In the case of `CN1CCN(Cc2c(O)ccc3c2oc(=O)c2ccccc23)CC1`, the B-score was -0.323 (inactive).
Then `O=C(COC(=O)c1ccc2c(c1)OCCO2)NCc1ccccc1`, with 0.524 (inactive); and `CCn1c2c(c3ccc(OC)cc31)CCCC2=O`, with 0.923 (inactive).
Then `COc1cccc(N2CC(C(=O)Nc3c(C)cccc3C)CC2=O)c1` (stereo not given), with 0.869 (inactive); and `N#CC1=C(N)Oc2cc(O)ccc2C1C1CCCCC1` (stereo not given), with -0.438 (inactive).
Regarding `Clc1ccc(C2CC(c3cccs3)n3ncnc3N2)cc1Cl` (stereo not given), the B-score is 2.58 (inactive).
Take `CCCc1nc(N)nc2c1C(=O)CC(C)(C)C2`: the B-score was 14.2 (active).
`COC(=O)c1sc(NC(=O)c2ccc(OC)cc2OC)nc1C`: the B-score is -2.64 (active).
The result for `CCc1nnc(NC(=O)c2cccs2)s1` reads -1.13 (inactive); that for `Cc1nc2c(-c3ccc(F)cc3)c(C)nn2c(C)c1CCC(=O)N1CCN(c2ccccn2)CC1`, -0.178 (inactive).
The result for `COC(=O)C(C)Sc1nc2c(c(=O)n(C)c(=O)n2C)n1Cc1cccc(C)c1` (stereo not given) reads 0.892 (inactive).
With `Cc1ccc(S(=O)(=O)N(C)CC(=O)N2CCc3ccccc32)cc1`, the B-score is 1.86 (inactive).
In the case of `Cc1cccc(N2CCN(C(c3ccccc3)c3nnnn3CC3CCCO3)CC2)c1C` (stereo not given), the B-score is -1.87 (inactive).
Then `CSc1nnc(CNC(=O)c2ccccc2)n1-c1ccc(F)cc1`, with -0.759 (inactive); and `Cc1nc(N2CCN(c3ncccn3)CC2)c2oc3ccccc3c2n1`, with 3.11 (inactive); and `CC1(C)CC(=O)c2sc(N)nc2C1`, with -0.282 (inactive).
The result for `Cn1c(-c2ccc(F)cc2)cnc1SCC(=O)NCc1ccco1` reads -0.294 (inactive).
The result for `OC(COc1ccccc1)Cn1cc(Br)cn1` (stereo not given) reads -0.000319 (inactive); that for `c1ccc(CCC2=NCCn3cccc32)cc1`, -0.434 (inactive); that for `COc1ccc(NC(=O)C2CCCN(S(=O)(=O)c3cccc4cccnc34)C2)cc1OC` (stereo not given), 11.5 (active).
Regarding `CCSc1nc2c(c(=O)[nH]1)C(c1cccnc1)C(C(=O)OC(C)C)=C(C)N2` (stereo not given), the B-score is 0.843 (inactive).
Then `O=C(CCN1C(=O)c2ccccc2C1=O)Nc1ccncc1`, with 0.176 (inactive); and `CCCN1C(=O)C(NC(C)=O)c2cc(OC)ccc21` (stereo not given), with 0.478 (inactive).
Then `CC(C)C1C2=C(CC(C)(C)CC2=O)ON1c1ccccc1` (stereo not given), with 6.74 (active); and `COC(=O)c1ccccc1NC(=O)CSc1ccccn1`, with 3.05 (inactive).
On to `CCCN(CCC)C(=O)C1c2ccccc2Oc2ccccc21`, for which the B-score is 0.123 (inactive).
The result for `Cc1nnc(SCC(=O)NCc2ccccc2)s1` reads 0.474 (inactive); that for `CCOc1ccccc1N(CC(=O)Nc1ccccc1C(=O)OC)S(C)(=O)=O`, 0.461 (inactive); that for `COc1ccc(-c2cc(C(F)(F)F)nc(S(C)(=O)=O)n2)cc1OC`, 6.58 (active).
`Cc1ccc(S(=O)(=O)NCc2nc3ccccc3c(=O)n2N)cc1`: the B-score is -0.0901 (inactive).
On to `CN1C(C)(C)CC(NC(=O)CCC(=O)NC2CC(C)(C)N(C)C(C)(C)C2)CC1(C)C`, for which the B-score was 0.00629 (inactive).
Turning to `FC(F)(F)c1cc(-c2ccco2)nc(N2CCOCC2)n1`, the B-score is 17 (active).
For `COc1ccc(-c2nc(CS(=O)CC(=O)NCc3ccccn3)c(C)o2)cc1` (stereo not given), the B-score was -1.3 (inactive).
For `O=C(CN1CCN(c2nc(-c3ccccc3)cs2)CC1)NCc1ccc2c(c1)OCO2`, the B-score was -0.0459 (inactive).
As for `COc1ccc(-c2noc(COc3ccc(Cl)c(C)c3)n2)cc1`, the B-score is -0.505 (inactive).
For the molecule `CC(=O)Nc1ccc(-c2nn3c(C)nnc3s2)cc1C`, the B-score is 0.141 (inactive).
The result for `O=C(NCc1cccnc1)c1ccc(CS(=O)(=O)c2ccc(Br)cc2)o1` reads -0.0969 (inactive); that for `CC1CCc2c(sc3c2C2=NS(=O)(=O)CCN2C=N3)C1` (stereo not given), 1.19 (inactive); that for `CC(C)c1cc(C(=O)O)on1`, 3.98 (active).
Regarding `COC(=O)c1ccc(NC(=O)CN(c2ccc(C)cc2)S(=O)(=O)c2c(C)n[nH]c2C)cc1`, the B-score is -1.32 (inactive).
The result for `COc1ccc(CCNC(=O)c2cc(-c3ccc4c(c3)OCO4)on2)cc1OC` reads 0.448 (inactive); that for `CCC(Sc1nncn1C)C(=O)Nc1nnc(-c2ccc(Cl)cc2)s1` (stereo not given), 0.176 (inactive).
The result for `O=C(Nc1cccnc1)c1noc2c1CCCCC2` reads -2.9 (active); that for `CCOC(=O)c1c(NC(=O)CSc2nnc(C)c(=O)[nH]2)sc2c1CCC2`, 1.36 (inactive).
The result for `CCN(CC)CCN1C(=O)C(=O)/C(=C(/O)c2ccccc2)C1c1ccccc1F` (stereo not given) reads 0.045 (inactive).
For the molecule `O=C(Nc1c(C(=O)N2CCCCC2)cnn1-c1ccccc1)c1ccco1`, the B-score is -0.19 (inactive).
Then `Cc1ccc(C2CC(c3cccc(Br)c3)n3nc(N)nc3N2)cc1` (stereo not given), with 9.49 (active); and `COc1ccc(CCNC(=O)c2ccco2)cc1`, with 1.58 (inactive).
Then `C=C(C)Cn1c(N2CCN(CC)CC2)nc2c1c(=O)[nH]c(=O)n2C`, with 0.264 (inactive); and `COc1ccc(C(=O)Nc2nncs2)c(OC)c1`, with -0.602 (inactive); and `COc1ccc(C2CC(c3ccc(Cl)cc3Cl)Nc3nc(N)nn32)cc1OC` (stereo not given), with -0.179 (inactive).
On to `COc1ccc(CC(=O)Nc2ccc(-c3nnc(-c4ccccc4)o3)cc2)cc1`, for which the B-score is 0.0608 (inactive).
Regarding `COc1ccc(-c2nnn(Cc3nc(N)nc(N4CCCCC4)n3)n2)cc1`, the B-score is 5 (active).
Then `CCC(=O)N1c2ccc(S(=O)(=O)CCC(=O)N3CCN(c4ccccc4)CC3)cc2CC1C` (stereo not given), with 0.966 (inactive).
As for `O=C(CSc1nnc(-c2cccs2)n1Cc1ccco1)c1ccc2c(c1)OCO2`, the B-score is -1.01 (inactive).
Then `CCCCc1nc2ccccc2c(=O)n1NC(=O)c1c(O)c2cccc3c2n(c1=O)CC3`, with -0.934 (inactive).
